Screening results as filed in PubChem BioAssay.
MmCpn inh – M. maripaludis TRiC chaperonin inhibition. purified Mm-Cpn ATPase, ADP Transcreener TR-FRET. Potency, µM (top dose mostly 76.9 µM), for inactives: at the top dose activity, negative = inhibition, actives largely listed as inhibitors. actives 0.031% (n = 330,000). AID 504842; active = well fitted inhibition curve with a large enough effect; inconclusive = small, poorly fitted or top-dose-only effect; also: potency is read from the fitted curve at half-maximal effect; % is scaled to controls: 0 for no effect and ±100 for the full control effect; nearly all actives have a fitted effect of over 80% in size
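TR-FRET (320 nm excitation; 590 and 665 nm emission) reports ADP made from 10 uM ATP by 25 nM enzyme; compounds were preincubated 10 min, reaction run 30 min, both at 37°C.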
Rango release inh – prevents RanGTP from dissociating the Rango-importin beta complex | O95149+P62826 | Biochemical FRET Rango-importin beta, RanGTP-induced dissociation | Potency, µM (top dose mostly 46.1 µM), without a hit: at the top dose activity change, negative = inhibition | actives 0.071% (n = 340,000) | AID 540253; also: potency is read from the fitted curve at half-maximal effect; % of control where 0% means no effect; nearly all actives have a fitted effect of over 45% in size
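Recombinant Rango FRET biosensor (EYFP–snurportin 1 IBB–cerulean CFP10) at 0.1 uM premixed with 0.25 uM importin beta in PBS, 1 mM DTT, 0.02% Tween-20, 0.1% BSA. Compound added 5 min; RanGTP-RCC1 (0.6 uM Ran, 2 mM GTP, 0.2 uM RCC1) then triggers release, read at 45 min.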
TSG101-PTAP inh – blocks PTAP/TSG101 interaction to inhibit HIV-1 budding | Fluorescence polarization, FITC-PTAP peptide / Tsg101 binding | Potency, µM (highest dose often 115 µM), inactives show at the highest dose activity change, negative = inhibition, actives largely listed as inhibitors | 340,000 tested, under 10 active | AID 493005 | Q99816; active = well fitted inhibition curve with a large enough effect in the main read-out, with a control signal flat, not every such curve was filed as active; inconclusive = small, poorly fitted or top-dose-only effect, or effect the other way, or a change in a side signal; inactive = no such curve, though single readings can be large or run the other way; also: potency is read from the fitted curve at half-maximal effect; % of control where 0% means no effect
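Fluorescence polarization binding of Tsg101 binding domain (10 uM final) to FITC-labeled PTAP peptide (50 nM final) in HEPES pH 7.5 buffer with NaCl, Tween 20, EDTA, TCEP. Compounds added before peptide; binding 20 min at RT.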
D3 antag – antagonists of human D3 dopamine receptor | P35462 | D3R cells, DiscoveRx beta-arrestin luminescence, antagonist mode; stronger effect = lower value | max response, negative = inhibition, % | actives 2.5% (n = 360,000) | AID 652054; in the data active = max response below about -50%; inconclusive = no clear call, values can overlap the other calls; also: % is scaled to controls: 0 for no effect and ±100 for the full control effect
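Cells expressing the human receptor were seeded at 1500 cells/well, incubated overnight at 37 degrees C in 5% CO2, then exposed to library compounds with dopamine controls for 90 minutes at 37 degrees C before luminescent detection.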
D3 ag – activates the human D3 dopamine receptor | P35462 | D3R DiscoveRx beta-arrestin cells, luminescence, 90 min | max activation, % | actives 0.58% (n = 410,000) | AID 652048; in the data active = max activation above about 30%; also: 0% is about no effect
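Agonist mode: compounds and dopamine controls were applied to plated cells for 90 min at 37 degrees C after an overnight attachment at 1500 cells/well. Luminescent read-out followed 30 - 60 minutes at room temperature with DiscoveRx detection reagent.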
Rango-impB inh – prevents formation of the Rango-importin beta complex. Q14974. Rango CFP/YFP FRET sensor + importin beta, 45 min. Potency, µM (doses to about 92.2 µM), inactives show top-dose inhibition of complex formation. actives 0.031% (n = 340,000);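 also: potency is read from the fitted curve at half-maximal effect; 0% = DMSO wells and 100% = buffer wells lacking importin beta; nearly all actives have a fitted effect of over 15% in size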
Target sequence (Q14974 whole entry, looked up): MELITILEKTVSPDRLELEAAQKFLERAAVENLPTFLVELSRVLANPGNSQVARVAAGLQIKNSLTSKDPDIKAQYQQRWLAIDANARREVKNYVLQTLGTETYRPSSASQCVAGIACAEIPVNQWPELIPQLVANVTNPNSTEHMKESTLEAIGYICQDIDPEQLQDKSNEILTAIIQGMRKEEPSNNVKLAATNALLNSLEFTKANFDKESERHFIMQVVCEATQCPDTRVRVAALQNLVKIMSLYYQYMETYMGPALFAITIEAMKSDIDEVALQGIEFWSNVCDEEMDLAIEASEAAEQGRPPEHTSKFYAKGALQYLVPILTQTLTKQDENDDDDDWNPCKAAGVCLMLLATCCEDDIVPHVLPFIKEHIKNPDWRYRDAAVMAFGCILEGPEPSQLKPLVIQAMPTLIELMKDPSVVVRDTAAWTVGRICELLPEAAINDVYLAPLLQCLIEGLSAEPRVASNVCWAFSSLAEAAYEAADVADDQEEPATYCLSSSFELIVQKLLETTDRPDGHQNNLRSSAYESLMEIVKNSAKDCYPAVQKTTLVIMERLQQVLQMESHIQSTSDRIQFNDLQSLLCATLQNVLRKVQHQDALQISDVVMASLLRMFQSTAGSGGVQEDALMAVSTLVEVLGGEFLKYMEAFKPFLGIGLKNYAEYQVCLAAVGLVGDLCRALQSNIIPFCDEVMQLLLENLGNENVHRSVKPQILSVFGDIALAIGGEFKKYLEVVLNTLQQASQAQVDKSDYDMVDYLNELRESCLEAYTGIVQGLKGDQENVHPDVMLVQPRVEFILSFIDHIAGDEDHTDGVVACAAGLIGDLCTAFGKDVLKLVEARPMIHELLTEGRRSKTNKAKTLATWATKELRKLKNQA
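FRET biosensor Rango (snurportin 1 IBB between N-terminal EYFP and C-terminal Cerulean), 50 nM in PBS/1 mM DTT/0.02% Tween-20/0.1% BSA, preincubated 5 min RT with compound; 0.125 microM importin beta added, 45 min RT, CFP/YFP FRET ratio read.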
* marks the source's active call; other numbers are inactive results; ? = inconclusive; · = not tested or not shown; [ ] = another dose, or the depositor's remark. A selection: hits, their analogues and other compounds. The true share with any hit is near 2.9%. Unless noted, calls follow the shape of the full dose curve.

SMILES	MmCpn inh	Rango release inh	TSG101-PTAP inh	D3 antag	D3 ag	Rango-impB inh
Cc1ccsc1C(=O)C1CCCN(Cc2cccn2-c2ccc(Cl)cn2)C1 (stereo unspecified)	0%	18%	-5%	-67*	-12	10%
C[C@H](O)[C@@H]1CN2CCc3c([nH]c4ccccc34)[C@@H]2C[C@@H]1N(C)C(=O)Nc1cccc2ccccc12	·	·	·	-58*	-14	·
CCOc1cc(/C=C2\N=C(SC(C)C(N)=O)N(c3ccc(OC(F)F)cc3)C2=O)ccc1O (stereo unspecified)	0%	?	20%	-57*	-13	?
O=C(COC(=O)CNC(=O)c1ccco1)Nc1ccccc1OC(F)F	3%	3%	-5%	-12	2	4%
COc1ccc(CNS(=O)(=O)c2cccc(S(=O)(=O)N3CCOCC3)c2)cc1	-1%	1%	-8%	-93*	11	4%
CC1Sc2ccccc2N(Cc2ccccc2)C1=O (stereo unspecified)	·	·	·	13	2	·
COc1ccc(Br)cc1C(=O)CCC(=O)OCC(=O)Nc1cc(C(N)=O)cc(C(N)=O)c1	-1%	13%	-4%	3	2	0%
CCn1c(SCC(=O)Nc2ccccc2F)nnc1-c1ccoc1C	-2%	5%	-11%	-55*	-25	3%
COc1cc(NC(=O)C2=C(C)OCCS2)c(Cl)cc1C(=O)NCCN(C)C	0%	-6%	-3%	-52*	-11	-3%
Cc1ccc(C(=O)C(C)OC(=O)c2cc3cc([N+](=O)[O-])ccc3oc2=O)cc1 (stereo unspecified)	-2%	-8%	-6%	-99*	-7	2%
Cc1cccc(N(C)C(=O)C2CCN(S(=O)(=O)c3cccc4nonc34)CC2)c1	·	·	·	·	9	·
COc1ncc(-c2c(-c3ccccc3OC)sc3ccccc23)cn1	·	·	·	5	-4	·
N#Cc1ccc(S(=O)(=O)N2CCC(Oc3cccc(C(F)(F)F)c3)CC2)cc1	·	·	·	·	-4	·
CC1CCCC(C)N1/N=C/c1cc(Br)cc(Br)c1O (stereo unspecified)	-1%	?	-3%	-62*	-9	?
CCNC(=O)CSc1nnc(C2CC2)n1-c1ccccc1	-1%	25%	-6%	-25	1	3%
O=C(Nc1nnc([C@@H]2C[C@H](O)[C@@H](CO)O2)s1)Nc1cccc2c1CCCC2	·	·	·	-1	9	·
COC(=O)c1ccc(Oc2cc(C)nc(-n3nc(C)cc3C)n2)cc1	-1%	3%	-22%	-82*	-28	2%
COC(=O)c1ccccc1S(=O)(=O)NNC(=O)C12CC3CC(CC(C3)C1)C2	0%	-2%	-6%	-8	-1	-1%
CN1C(CSCC(F)(F)F)Nc2cc(Cl)c(S(N)(=O)=O)cc2S1(=O)=O (stereo unspecified)	·	·	·	·	10	·
O=C(COC(=O)c1cccc(S(=O)(=O)N2CCc3ccccc3C2)c1)NCc1ccco1	-2%	1%	1%	-26	-13	-2%
CC1(Cc2cccc(C(N)=O)c2)C(=O)Nc2c(Cl)cccc21 (stereo unspecified)	·	·	·	27	7	·
Cc1cccc(CNC(=O)c2sc(=O)n(Cc3c(C)cccc3C)c2C)c1	·	·	·	-90*	-10	·
COc1ccc(C(=O)NCCNC(C)=O)cc1S(=O)(=O)NCc1ccc(Cl)cc1	0%	8%	-6%	?	1	0%
C=C1CC2C3CCC4=CC(=O)C=C[C@]4(C)[C@@]3(F)[C@@H](O)C[C@]2(C)[C@@]1(O)C(=O)COC(C)=O (stereo partly specified)	·	·	·	·	-7	·
CN(C)S(=O)(=O)c1ccc2c(c1)C(=O)c1cc(S(=O)(=O)N(C)C)ccc1CC2	-30%	-18%	0%	·	·	?
SMILES	MmCpn inh	Rango release inh	TSG101-PTAP inh	D3 antag	D3 ag	Rango-impB inh
CC(C)(C)c1nnc(N/N=C/c2cc(Br)ccc2O)n(N)c1=O	0%	3%	-8%	90	57*	-1%
Cc1ccccc1CN1C(=O)C(O)(c2c[nH]c3ccccc23)c2cc(Cl)ccc21 (stereo unspecified)	·	·	·	·	-8	·
Cc1cccc(CN2CCN(CC(=O)O)C2=O)c1	-1%	4%	·	-109*	-1	?
O=C(CSc1ncn[nH]1)Nc1c(F)cc(F)cc1Br	0%	3%	1%	-14	-1	-3%
CNC[C@H](O)[C@@H](O)[C@H](O)[C@H](O)CO	·	·	·	·	8	·
COc1cccc(CNC(=O)c2ccc3c(c2)sc2nc(-c4ccccc4)cn23)c1OC	·	·	·	·	5	·
Cc1c(C(=O)Nc2ccc(F)c(F)c2)oc2ccc(S(=O)(=O)N3CCC4(CC3)OCCO4)cc12	·	·	·	·	31*	·
CN(C)CCOC(=O)C12CC3CC(CC(C3)C1)C2	1%	7%	-3%	?	-10	1%
Cc1cc(C)c(S(=O)(=O)Nc2ccc3oc(C)c(C(=O)OC(C)C)c3c2)cc1C	·	·	·	·	16	·
CCCCCN(C(=O)CCC(=O)OCC(=O)N(CC#N)c1ccccc1)c1c(N)n(CCCC)c(=O)[nH]c1=O	-2%	5%	1%	-54*	0	0%
COc1ccc(C(NC(=O)/C=C/c2ccco2)c2ccc(OC)c(OC)c2)cc1OC	0%	-11%	-3%	-56*	-5	-1%
COc1cccc(OC)c1OCCCCN1CCC(Cc2ccccc2)CC1	-3%	15%	-1%	-75*	-21	-3%
CCN(Cc1ccc(NC(C)=O)cc1)CC1CCCN(CCc2cccc(OC)c2)C1 (stereo unspecified)	2%	-7%	-4%	-52*	-5	-4%
Clc1ccc(Cl)c(OCCCCNCc2ccccc2)c1	1%	1%	-1%	-69*	-13	0%
CC1CCN(CCCCOc2ccccc2[N+](=O)[O-])CC1	0%	12%	0%	-83*	-22	-2%
CCCNC(=O)c1ccc2c(c1)N=C(C)c1c(C)ccc(C)c1S2	·	·	·	·	-2	·
Cc1c(O)c(=O)n(-c2ccccc2)n1C	1%	8%	0%	-57*	-68	4%
COCCOC(=O)C1=C(C)NC(=O)N(C(C)=O)C1c1ccc(Cl)cc1 (stereo unspecified)	2%	2%	-1%	-102*	-7	0%
CCc1ccc(NC(=O)CSc2nc3ccccc3nc2Cc2ccccc2OC)cc1	·	·	·	·	-19	·
COc1ccccc1-c1nc(C(=O)NCC2CCCO2)cc2c1[nH]c1ccccc12 (stereo unspecified)	-13%	1%	-2%	27	3	1%
CCN(CC)c1ccc(C(=C2C=CC(=[N+](CC)CC)C=C2)c2ccccc2)cc1	·	18%	-2%	-105*	-16	6%
COc1ccc(CNC(=O)c2cc3c(s2)-c2c(C)cccc2OC3)cc1	·	·	·	·	-10	·
